Results on 31 compounds are retold here after ChEMBL document CHEMBL1961873, “Compounds: GSK PKIS; Assays: Nanosyn kinase panel” (2012).

The structures appear in SMILES notation. Several values for one entry are separate records, joined by “and”; a condition that tells them apart may be missing. Identical values can stand only once.
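Also: mean percent inhibition of CDK6 complexed with cyclin D3, from the GSK PKIS kinase inhibitor screen.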

Chain of Cyclin-dependent kinase 6 (Homo sapiens) (Q00534 whole entry): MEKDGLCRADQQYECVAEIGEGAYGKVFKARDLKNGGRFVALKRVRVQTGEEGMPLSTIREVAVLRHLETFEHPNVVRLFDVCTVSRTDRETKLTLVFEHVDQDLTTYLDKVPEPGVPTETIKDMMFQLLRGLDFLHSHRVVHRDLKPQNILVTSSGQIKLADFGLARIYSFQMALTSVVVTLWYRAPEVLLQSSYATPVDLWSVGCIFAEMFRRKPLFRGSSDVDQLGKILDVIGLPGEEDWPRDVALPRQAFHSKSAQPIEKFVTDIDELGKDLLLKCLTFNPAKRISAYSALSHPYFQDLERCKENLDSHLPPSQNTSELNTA

This test has as its target Cyclin-dependent kinase 6 (Homo sapiens) (UniProt Q00534). Conditions: at 0.1 µM.
The inhibition is the relative decrease from the control value, in per cent. As to `Cc1cc(O)cc(C)c1/C=C/c1cncc(C(N)=O)c1`, the inhibition turned out to be 3.58%.

For `CC1=C(C(=O)Nc2ccc3[nH]ncc3c2)C(c2ccc(F)cc2)N=C(c2ccc(C(F)(F)F)nc2)N1` (stereo unspecified), the inhibition was 2.17%.

As for `COc1c(C(N)=O)cc(-c2ccc(Cl)cc2)cc1-c1ccc(S(N)(=O)=O)cc1`, the inhibition is -0.9%.

In the case of `Cc1cc(O)cc(C)c1/C=C/c1cncc(C(=O)OC(C)(C)C)c1`, the inhibition was 3.38%.

Regarding `COc1ccc(Nc2ncc(-c3ccccc3)o2)cc1OC`, the inhibition was -1.71%.

Take `Fc1ccc(Nc2nccc(-c3c(-c4ccc(C(F)(F)F)cc4)nn4ncccc34)n2)cc1F`: the inhibition is 1.44%.

Turning to `O=C(O[C@H]1CN[C@H](C#Cc2cc3ncnc(Nc4ccc(OCc5cccc(F)c5)c(Cl)c4)c3s2)C1)N1CCOCC1`, the inhibition is 1.23%.

On to `COc1ccc2ncn(-c3cc(O[C@H](C)c4ccccc4C(F)(F)F)c(C(N)=O)s3)c2c1`, for which the inhibition is -4.17%.

For the compound `CNC(=O)c1ncccc1Nc1nc(Nc2cc3c(cc2OC)CCCN3C(=O)CN(C)C)nc2[nH]ccc12`, the inhibition amounted to 3.87%.

On to `COc1ccccc1-c1cc(/C=C2\C(=O)Nc3ncc(Br)cc32)cc(Br)c1O`, for which the inhibition amounted to 1.08%.

In the case of `c1cnn2ncc(-c3ccnc(NCCCN4CCOCC4)n3)c2c1`, the inhibition was -1.7%.

On to `CCCNc1cccc(-n2ncc3c(N/N=C/c4ccncc4)ncnc32)c1`, for which the inhibition worked out at 3.25%.

As to `OCCCNc1nccc(-c2c(-c3ccc(F)cc3)nn3cc(C(F)(F)F)ccc23)n1`, the inhibition stood at 1.79%.

Take `CS(=O)(=O)Nc1ccc(-c2ccc3c(NC(=O)C4CC4)n[nH]c3c2)cc1`: the inhibition came out at 7.5%.

For `CN1CCC(C(=O)Nc2n[nH]c3nc(-c4ccc(O)cc4)c(Br)cc23)CC1`, the inhibition was 36.9% and 34.2%.

Consider `CS(=O)(=O)Nc1ccc(-c2cc(-c3ccccc3)cc(C(N)=O)c2N)cc1`, for which the inhibition was -0.52%.

With `COc1cccc(Nc2nccc(-c3cnn4ncccc34)n2)c1`, the inhibition is 49.5%.

Take `CS(=O)(=O)CCNCc1ccc(-c2ccc3ncnc(Nc4ccc(OCc5ccccc5)cc4)c3c2)o1`: the inhibition was -1.55%.

In the case of `CC(C)c1ccc(-c2cc(-c3c[nH]nc3-c3ccccn3)ccn2)cc1`, the inhibition was -1.5%.

For `FC(F)(F)CNc1nccc(-c2cnn3ncccc23)n1`, the inhibition was determined as 0.9%.

Regarding `Cc1nnc(-c2cccc(-c3ccc(C(=O)NCC4CC4)cc3)c2)o1`, the inhibition amounted to 2.21%.

Regarding `COc1ccc(-c2nn3ncccc3c2-c2ccnc(Nc3ccc(F)c(F)c3)n2)cc1`, the inhibition was 5.13%.

Take `O=C(Nc1n[nH]c2nnc(-c3cccnc3)cc12)C1CC1`: the inhibition came out at 19.7%.

For the compound `NS(=O)(=O)c1ccc(N/N=C2\C(=O)Nc3cccc(CCc4ccncc4)c32)cc1`, the inhibition was found to be 36.6%.

With `CNC(=O)c1cncc(/C=C/c2ccccc2C)c1`, the inhibition was 3.69%.

For the compound `NS(=O)(=O)c1ccc(N/N=C2\C(=O)Nc3ccc(C(=O)NCc4ccncc4)cc32)cc1`, the inhibition stood at 8.64%.

For the compound `CCS(=O)(=O)c1ccc(OC)c(Nc2ncc(-c3cccc(F)c3)o2)c1`, the inhibition is 3.05%.

Consider `COc1cccc(-n2ncc3c(N/N=C/c4ccc(C(=O)NCCN(C)C)cc4)ncnc32)c1`, for which the inhibition came to 47.9%.

With `COC(=O)Nc1nc2ccc(Oc3ccc(NC(=O)Nc4cc(C(F)(F)F)ccc4F)cc3)cc2s1`, the inhibition stood at 0.38%.

Take `Cn1c(-c2nonc2N)nc2cnccc21`: the inhibition was -4.08%.

Regarding `CCN1CCC(C(=O)Nc2n[nH]c3nnc(-c4cccc(F)c4F)cc23)CC1`, the inhibition was 5.64%.
